{"source": "PubChem BioAssay (NCI)", "key": {"[1]": {"assay": "NCI Yeast Anticancer Drug Screen. Data for the rad52 strain (AID 147);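 note: 0% = growth of vehicle-treated control cultures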", "conditions": "S. cerevisiae rad52 mutant growth inhibition, hits give high values", "procedure,_shortened": "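Compounds are applied to a genetically defined yeast strain lacking normal DNA damage repair, and inhibition of growth is expressed relative to cultures given vehicle only.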"}, "[2]": {"assay": "NCI Yeast Anticancer Drug Screen. Data for the wt1 strain (AID 149);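 note: 0% = growth of vehicle-treated wt1 cultures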", "conditions": "S. cerevisiae wt1 strain (SPY 50644) growth inhibition, hits give high values", "procedure,_shortened": "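wt1 strain grown with compound or vehicle; inhibition taken from the growth difference.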"}, "[3]": {"assay": "NCI Yeast Anticancer Drug Screen. Data for the rad50EPP+ strain (AID 151);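 note: 0% = growth of vehicle-treated control cultures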", "conditions": "S. cerevisiae rad50 mutant strain, hits give high values", "procedure,_shortened": "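Compounds were applied to the rad50EPP+ yeast strain, which bears a defined DNA repair alteration, and growth inhibition was determined relative to vehicle-treated cultures.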"}, "[4]": {"assay": "NCI Yeast Anticancer Drug Screen. Data for the mgt1 strain (AID 153)", "conditions": "S. cerevisiae mgt1 mutant growth inhibition, hits give high values", "procedure,_shortened": "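Strain: mgt1 yeast, one of a set carrying defined DNA damage repair or cell cycle control alterations. Compound-treated growth compared with vehicle.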"}, "[5]": {"assay": "NCI Yeast Anticancer Drug Screen. Data for the rad50 strain (AID 155);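 note: 0% = growth of vehicle-only cultures of the same strain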", "conditions": "S. cerevisiae rad50 strain growth inhibition, hits give high values", "procedure,_shortened": "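DNA repair mutant yeast, compound exposure, growth read-out; inhibition is taken relative to vehicle.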"}, "[6]": {"assay": "NCI Yeast Anticancer Drug Screen. Data for the mec2-1 strain (AID 157)", "conditions": "S. cerevisiae mec2-1 strain, hits give high values", "procedure,_shortened": "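Strain: mec2-1 (DNA repair/cell cycle alteration). Compound exposure, then growth measured; inhibition expressed relative to vehicle.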"}, "[7]": {"assay": "NCI Yeast Anticancer Drug Screen. Data for the rad14 strain (AID 159);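 note: 0% = growth of vehicle-treated control cultures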", "conditions": "S. cerevisiae rad14 strain growth inhibition, hits give high values", "procedure,_shortened": "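DNA repair-defective yeast, compound-exposed; % growth inhibition derived by comparison with vehicle-treated controls.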"}, "[8]": {"assay": "NCI Yeast Anticancer Drug Screen. Data for the sgs1 mgt1 strain (AID 161);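 note: 0% = growth of cultures given vehicle only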", "conditions": "S. cerevisiae sgs1 mgt1 strain, hits give high values", "procedure,_shortened": "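Inhibition of yeast growth, normalised to vehicle-treated controls, is reported for a strain bearing genetic alterations in DNA damage repair.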"}, "[9]": {"assay": "NCI Yeast Anticancer Drug Screen. Data for the CLN2oe strain (AID 163);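 note: 0% = growth of vehicle-only control cultures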", "conditions": "S. cerevisiae CLN2oe strain, hits give high values", "procedure,_shortened": "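Growth of a genetically modified yeast strain is measured after compound exposure and compared with cultures given vehicle alone.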"}, "[10]": {"assay": "NCI Yeast Anticancer Drug Screen. Data for the cln2 rad14 strain (AID 165);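 note: 0% = growth equal to vehicle treated cultures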", "conditions": "S. cerevisiae cln2 rad14 strain, hits give high values", "procedure,_shortened": "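Compounds are applied to the cln2 rad14 yeast strain, and growth is then compared with that of vehicle-treated cultures to give inhibition.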"}, "[11]": {"assay": "NCI Yeast Anticancer Drug Screen. Data for the wt2 strain (AID 169);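 note: 0% = growth of vehicle-treated yeast cultures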", "conditions": "S. cerevisiae wt2 strain growth inhibition, hits give high values", "procedure,_shortened": "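This strain belongs to a panel of yeast strains with defined genetic alterations in DNA damage repair or cell cycle control. Compounds are applied, and growth inhibition is measured against vehicle-treated cultures.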"}, "[12]": {"assay": "NCI Yeast Anticancer Drug Screen. Data for the mlh1 strain (AID 171);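 note: 0% = growth of vehicle-treated control cultures of the same strain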", "conditions": "S. cerevisiae mlh1 strain growth inhibition, hits give high values", "procedure,_shortened": "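Growth of the mutant yeast strain after compound exposure, expressed as inhibition relative to vehicle-only controls.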"}, "[13]": {"assay": "NCI Yeast Anticancer Drug Screen. Data for the sgs1 strain (AID 173);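 note: 0% = growth of vehicle-only control cultures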", "conditions": "S. cerevisiae sgs1 mutant, hits give high values", "procedure,_shortened": "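Growth of a yeast strain bearing a defined genetic alteration is measured after compound treatment. Inhibition is expressed relative to vehicle-only controls.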"}, "[14]": {"assay": "NCI Yeast Anticancer Drug Screen. Data for the mlh1 rad18 strain (AID 175)", "conditions": "S. cerevisiae mlh1 rad18 strain growth inhibition, hits give high values", "procedure,_shortened": "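Read-out is yeast growth inhibition, calculated against vehicle-only controls. The compound was applied to a strain engineered with DNA damage repair alterations.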"}, "[15]": {"assay": "NCI Yeast Anticancer Drug Screen. Data for the rad18 strain (AID 177)", "conditions": "S. cerevisiae rad18 mutant growth inhibition, hits give high values", "procedure,_shortened": "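Growth of the mutant yeast strain after compound exposure, normalised to vehicle-only cultures.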"}, "[16]": {"conditions": "at 5.0 µM (retest, dose inferred, filed as 0.5)"}, "[17]": {"conditions": "at 50.0 µM (retest, dose inferred, filed as 5.0)"}}, "note": "About 79,000 compounds went through this panel and 15% of them were active in at least one assay; those are over-represented in the sample as a whole. Values without a mark were called inactive. The source made the active and inactive calls. Cut-off read from the data, not from the text of the source: active = growth inhibition above about 70%; inactive = the rest.", "data": [{"molecule": "O=CC1(F)CC1(c1ccccc1)c1ccccc1", "note": "(stereo not given)", "values": [{"measurement": "growth inhibition", "setting": "[1]; at 1.2 µM", "value": -2, "unit": "%"}, {"measurement": "growth inhibition", "setting": "[1]; at 3.7 µM", "value": -4, "unit": "%"}, {"measurement": "growth inhibition", "setting": "[1]; at 11.0 µM", "value": -2, "unit": "%"}, {"measurement": "growth inhibition", "setting": "[1]; at 33.0 µM", "value": 1, "unit": "%"}, {"measurement": "growth inhibition", "setting": "[1]; at 100.0 µM", "value": "81% (active)"}, {"measurement": "growth inhibition", "setting": "[2]; at 1.2 µM", "value": -1, "unit": "%"}, {"measurement": "growth inhibition", "setting": "[2]; at 3.7 µM", "value": -1, "unit": "%"}, {"measurement": "growth inhibition", "setting": "[2]; at 11.0 µM", "value": -4, "unit": "%"}, {"measurement": "growth inhibition", "setting": "[2]; at 33.0 µM", "value": -1, "unit": "%"}, {"measurement": "growth inhibition", "setting": "[2]; at 100.0 µM", "value": "73% (active)"}, {"measurement": "growth inhibition", "setting": "[3]; at 1.2 µM", "value": -1, "unit": "%"}, {"measurement": "growth inhibition", "setting": "[3]; at 3.7 µM", "value": 0, "unit": "%"}, {"measurement": "growth inhibition", "setting": "[3]; at 11.0 µM", "value": 5, "unit": "%"}, {"measurement": "growth inhibition", "setting": "[3]; at 33.0 µM", "value": 10, "unit": "%"}, {"measurement": "growth inhibition", "setting": "[3]; at 100.0 µM", "value": 17, "unit": "%"}, {"measurement": "growth inhibition", "setting": "[4]; at 1.2 µM", "value": -2, "unit": "%"}, {"measurement": "growth inhibition", "setting": "[4]; at 3.7 µM", "value": -7, "unit": "%"}, {"measurement": "growth inhibition", "setting": "[4]; at 11.0 µM", "value": -2, "unit": "%"}, {"measurement": "growth inhibition", "setting": "[4]; at 33.0 µM", "value": 0, "unit": "%"}, {"measurement": "growth inhibition", "setting": "[4]; at 100.0 µM", "value": "87% (active)"}, {"measurement": "growth inhibition", "setting": "[5]; at 1.2 µM", "value": 0, "unit": "%"}, {"measurement": "growth inhibition", "setting": "[5]; at 3.7 µM", "value": -46, "unit": "%"}, {"measurement": "growth inhibition", "setting": "[5]; [16]", "value": -3, "unit": "%"}, {"measurement": "growth inhibition", "setting": "[5]; at 11.0 µM", "value": 18, "unit": "%"}, {"measurement": "growth inhibition", "setting": "[5]; at 33.0 µM", "value": 5, "unit": "%"}, {"measurement": "growth inhibition", "setting": "[5]; [17]", "value": 17, "unit": "%"}, {"measurement": "growth inhibition", "setting": "[5]; at 50.0 µM", "value": 27.8, "unit": "%"}, {"measurement": "growth inhibition", "setting": "[5]; at 100.0 µM", "value": "94% (active)"}, {"measurement": "growth inhibition", "setting": "[6]; at 1.2 µM", "value": -3, "unit": "%"}, {"measurement": "growth inhibition", "setting": "[6]; at 3.7 µM", "value": -3, "unit": "%"}, {"measurement": "growth inhibition", "setting": "[6]; [16]", "value": 6, "unit": "%"}, {"measurement": "growth inhibition", "setting": "[6]; at 11.0 µM", "value": -2, "unit": "%"}, {"measurement": "growth inhibition", "setting": "[6]; at 33.0 µM", "value": 4, "unit": "%"}, {"measurement": "growth inhibition", "setting": "[6]; [17]", "value": 21, "unit": "%"}, {"measurement": "growth inhibition", "setting": "[6]; at 50.0 µM", "value": 21, "unit": "%"}, {"measurement": "growth inhibition", "setting": "[6]; at 100.0 µM", "value": "87% (active)"}, {"measurement": "growth inhibition", "setting": "[7]; at 1.2 µM", "value": 0, "unit": "%"}, {"measurement": "growth inhibition", "setting": "[7]; at 3.7 µM", "value": 1, "unit": "%"}, {"measurement": "growth inhibition", "setting": "[7]; at 11.0 µM", "value": 2, "unit": "%"}, {"measurement": "growth inhibition", "setting": "[7]; at 33.0 µM", "value": 7, "unit": "%"}, {"measurement": "growth inhibition", "setting": "[7]; at 100.0 µM", "value": "80% (active)"}, {"measurement": "growth inhibition", "setting": "[8]; [16]", "value": -2, "unit": "%"}, {"measurement": "growth inhibition", "setting": "[8]; [17]", "value": 53, "unit": "%"}, {"measurement": "growth inhibition", "setting": "[8]; at 50.0 µM", "value": 55.6, "unit": "%"}, {"measurement": "growth inhibition", "setting": "[9]; at 1.2 µM", "value": -2, "unit": "%"}, {"measurement": "growth inhibition", "setting": "[9]; at 3.7 µM", "value": 1, "unit": "%"}, {"measurement": "growth inhibition", "setting": "[9]; at 11.0 µM", "value": 2, "unit": "%"}, {"measurement": "growth inhibition", "setting": "[9]; at 33.0 µM", "value": 1, "unit": "%"}, {"measurement": "growth inhibition", "setting": "[9]; at 100.0 µM", "value": 25, "unit": "%"}, {"measurement": "growth inhibition", "setting": "[10]; [16]", "value": -1, "unit": "%"}, {"measurement": "growth inhibition", "setting": "[10]; [17]", "value": 2, "unit": "%"}, {"measurement": "growth inhibition", "setting": "[10]; at 50.0 µM", "value": 23.8, "unit": "%"}, {"measurement": "growth inhibition", "setting": "[11]; at 1.2 µM", "value": -1, "unit": "%"}, {"measurement": "growth inhibition", "setting": "[11]; at 3.7 µM", "value": 6, "unit": "%"}, {"measurement": "growth inhibition", "setting": "[11]; at 11.0 µM", "value": -2, "unit": "%"}, {"measurement": "growth inhibition", "setting": "[11]; at 33.0 µM", "value": 2, "unit": "%"}, {"measurement": "growth inhibition", "setting": "[11]; at 100.0 µM", "value": "98% (active)"}, {"measurement": "growth inhibition", "setting": "[12]; at 1.2 µM", "value": -2, "unit": "%"}, {"measurement": "growth inhibition", "setting": "[12]; at 3.7 µM", "value": -3, "unit": "%"}, {"measurement": "growth inhibition", "setting": "[12]; at 11.0 µM", "value": -3, "unit": "%"}, {"measurement": "growth inhibition", "setting": "[12]; at 33.0 µM", "value": 2, "unit": "%"}, {"measurement": "growth inhibition", "setting": "[12]; at 100.0 µM", "value": "94% (active)"}, {"measurement": "growth inhibition", "setting": "[13]; at 1.2 µM", "value": -2, "unit": "%"}, {"measurement": "growth inhibition", "setting": "[13]; at 3.7 µM", "value": -1, "unit": "%"}, {"measurement": "growth inhibition", "setting": "[13]; at 11.0 µM", "value": 3, "unit": "%"}, {"measurement": "growth inhibition", "setting": "[13]; at 33.0 µM", "value": 22, "unit": "%"}, {"measurement": "growth inhibition", "setting": "[13]; at 100.0 µM", "value": "98% (active)"}, {"measurement": "growth inhibition", "setting": "[14]; [16]", "value": -1, "unit": "%"}, {"measurement": "growth inhibition", "setting": "[14]; [17]", "value": 14, "unit": "%"}, {"measurement": "growth inhibition", "setting": "[14]; at 50.0 µM", "value": 14.2, "unit": "%"}, {"measurement": "growth inhibition", "setting": "[15]; at 1.2 µM", "value": -6, "unit": "%"}, {"measurement": "growth inhibition", "setting": "[15]; at 3.7 µM", "value": 2, "unit": "%"}, {"measurement": "growth inhibition", "setting": "[15]; at 11.0 µM", "value": 3, "unit": "%"}, {"measurement": "growth inhibition", "setting": "[15]; at 33.0 µM", "value": 13, "unit": "%"}, {"measurement": "growth inhibition", "setting": "[15]; at 100.0 µM", "value": "94% (active)"}]}]}
